ADAM10 inh: human ADAM10 inhibitors, primary screen, biochemical, QFRET, HTS; inhibition, % at 7 µM; recombinant ADAM10, EDANS/DABCYL FRET peptide cleavage, 3 h; Disintegrin and metalloproteinase domain-containing protein 10 (Homo sapiens), O14672; hit rate 0.62% among 370,000;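 active means inhibition above a per-campaign cutoff equal to the mean of compounds falling between control-based bounds plus 3 SD, cut at about 20% in these data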;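 further: 0% = DMSO wells while the 100% control is not disclosed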
HGIII-sPLA2 inh: human group III sPLA2 inhibitors, primary screen, biochemical, QFRET, BODIPY PC-A2 liposome substrate | Group 3 secretory phospholipase A2 (Homo sapiens), Q9NZ20 | QFRET BODIPY PC-A2 liposome hydrolysis, fluorescence | inhibition, % at 12.2 µM | hit rate 0.56% among 370,000;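 active means inhibition above mean plus 3 SD of compounds lying within the high and low control bounds, cut at about 19% in these data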;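 further: 0% = median of test compound wells and 100% = no enzyme DMSO wells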
NRP1-CendR mod: modulators of CendR peptide binding to NRP-1, primary screen, biochemical, fluorescence polarization, uHTS | FAM-RPARPAR peptide binding to NRP-1 | inhibition, % at 25 µM | hit rate 0.85% among 360,000 | AID 602438, 2012;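 active means inhibition or corrected inhibition above about 18%, plus a signal ratio from 0.5 to 1.5, limit read from the data, passing the limit was not always enough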
proKLK7 act: proKLK7 zymogen activators, primary screen, biochemical, fluorescence intensity; Kallikrein-7 (Homo sapiens), P49862; purified proKLK7, EDANS-DABCYL substrate fluorescence; 100% is mature enzyme control, 0% vehicle; activation, % at 7 µM; hit rate 0.9% among 370,000; AID 652039, 2013;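 active means activation above the mean of all tested compounds plus 3 SD, computed per campaign excluding outliers beyond control limits, cut at about 13% in these data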
ADAM17 inh: ADAM17 inhibitors, primary screen, biochemical, QFRET | recombinant ADAM17, EDANS/DABCYL FRET peptide cleavage | inhibition, % at 6.95 µM | hit rate 0.83% among 370,000;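 active means inhibition above the mean of compounds lying between control limits plus 3 SD, set per campaign, cut at about 8.5% in these data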;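 further: 0% = DMSO-only wells as the low control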
Target sequence (P78536 215-824 limits assumed): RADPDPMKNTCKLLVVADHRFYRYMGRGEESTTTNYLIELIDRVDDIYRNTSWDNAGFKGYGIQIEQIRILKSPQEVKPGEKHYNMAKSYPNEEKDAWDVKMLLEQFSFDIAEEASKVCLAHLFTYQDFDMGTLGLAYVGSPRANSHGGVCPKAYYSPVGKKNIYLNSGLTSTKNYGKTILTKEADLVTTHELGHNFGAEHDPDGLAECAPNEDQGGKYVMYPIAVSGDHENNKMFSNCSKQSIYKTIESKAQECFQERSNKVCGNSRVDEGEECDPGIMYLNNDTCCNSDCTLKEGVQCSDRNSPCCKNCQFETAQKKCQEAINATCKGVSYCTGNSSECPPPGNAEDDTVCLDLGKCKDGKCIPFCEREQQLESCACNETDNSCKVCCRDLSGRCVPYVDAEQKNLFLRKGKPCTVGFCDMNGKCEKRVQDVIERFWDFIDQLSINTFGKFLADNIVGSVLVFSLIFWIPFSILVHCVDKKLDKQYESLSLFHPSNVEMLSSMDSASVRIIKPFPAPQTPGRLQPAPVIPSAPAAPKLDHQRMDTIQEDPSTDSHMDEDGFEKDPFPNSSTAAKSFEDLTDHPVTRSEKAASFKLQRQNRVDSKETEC
ADAM10 confirm: human ADAM10 inhibitors, confirmation, biochemical, QFRET, triplicate; shares compounds with ADAM10 inh; ADAM10 QFRET peptide cleavage, EDANS fluorescence; inhibition, % at 6.95 µM; hit rate 1% among 2,100; AID 743208, 2013;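 active means inhibition above about 20% chosen separately for each screening run, limit read from the data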;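 further: 0% = DMSO wells and 100% = marimastat wells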
ADAM17 ctr: ADAM17 inhibitors, counter-screen for ADAM10 exosite inhibitor project, biochemical, QFRET, high throughput | shares compounds with ADAM10 inh | ADAM17 QFRET peptide cleavage, EDANS fluorescence | inhibition, % at 6.95 µM | hit rate 0.5% among 2,100 | AID 743214, 2013;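 active means mean triplicate inhibition above the solvent-only control wells' mean plus 3 SD, cut at about 12% in these data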;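 further: 0% = DMSO wells and 100% = marimastat wells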
* hit, by the source's call; nt = no result given. Hits are enriched below; roughly 3.4% of the tested compounds scored in any of these assays.

SMILES	ADAM10 inh	HGIII-sPLA2 inh	NRP1-CendR mod	proKLK7 act	ADAM17 inh	ADAM10 confirm	ADAM17 ctr
CCCCNC(=S)N/N=C/c1cc(C)ccc1C	20*	6	2	0	6	1	1
Cc1cc(N2CCN(CC(C)(C)O)C[C@@H]2C)ccc1N1CCN(Cc2ccccc2)[C@H](C)C1	-8	14	nt	1	0	nt	nt
CN1CCN(c2nc(-c3ccccc3)ncc2S(=O)(=O)c2ccccc2)CC1	1	-13	0	0	0	nt	nt
CCCNC(=O)C(Cc1cccc(OC)c1)NC(=O)c1ccc(C(C)(C)C)cc1 (stereo not given)	83*	6	14	0	1	0	0
COc1ccc2c(c1)OC[C@H]1[C@H]2N2C(=O)CN(Cc3ccc(C)cc3)C(=O)[C@@]2(C)[C@H]1c1ccccc1	20*	-5	-13	-1	2	6	2
Fc1ccccc1-c1nc(NCc2ccco2)c2ccccc2n1	5	-18	-4	0	0	nt	nt
COc1ccc2nc(SCC(=O)Nc3ccc(S(=O)(=O)N4CCCC4)cc3)c(C#N)cc2c1	72*	-4	-37	-23	-4	20*	10
CC(C)(C)OC(=O)CNC(=O)c1[nH]cnc1C(=O)N[C@@H](CCCCNC(=O)OC(C)(C)C)C(=O)OC(C)(C)C	23*	-13	16	1	1	0	0
CC(C)(C)c1ccc(-c2nnc3n2N=C(c2ccc4ccccc4c2)CS3)cc1	-7	15	nt	0	-3	nt	nt
Cc1ccc(NC(=O)CN(C)C(=O)Cc2ccc(Cl)cc2Cl)cc1	30*	-13	4	0	6	1	0
C[C@H](CO)N1C[C@H](C)[C@@H](CN(C)Cc2ccc(C(=O)O)cc2)Oc2c(NC(=O)C3CC3)cccc2C1=O	-19	16	-11	0	-2	nt	nt
COc1ccc(C(=O)Nc2ccc(Cl)cc2C(=O)N2CCOCC2)cc1	-1	-1	10	1	-3	nt	nt
COc1ccccc1-c1coc2c(CN3C(C)CCCC3C)c(O)ccc2c1=O (stereo not given)	-321	12	-18	-3	-116	nt	nt
Cc1ccc(C(=O)Oc2cccc(-n3cnnn3)c2)cc1	-3	-7	-10	0	-1	nt	nt
CN1CCCC1CCNc1ccc2sc3ccccc3c(=O)c2c1 (stereo not given)	-15	7	-31	0	-3	nt	nt
CCCCC(=O)Nc1c(-c2ccc(OC)c(OC)c2)c(=O)c2ccccc2n1C	1	-4	5	0	-1	nt	nt
CN(CC(=O)Nc1ccc(Cl)c(C(F)(F)F)c1)C(=O)COc1cccc2cccnc12	-21	13	-2	0	0	nt	nt
C/C(=N\OCC(=O)Nc1ccc(OC(F)(F)F)cc1)c1ccc2c(c1)OCCO2	20*	-12	2	0	7	8	2
Cc1ccc(N2CCN(CC(O)COc3cccc4ccccc34)CC2)cc1 (stereo not given)	20*	10	1	0	4	5	0
Nc1ccn([C@@H]2O[C@H](C(=O)N[C@H](Cc3ccccc3)C(=O)NCC(=O)N3CCOCC3)[C@@H](O)[C@H]2O)c(=O)n1	2	-4	nt	0	0	nt	nt
COc1ccc(C(Nc2cc(C)ccn2)c2ccc3ccc(C)nc3c2O)cc1 (stereo not given)	23*	7	4	0	1	20*	5
COc1ccc(-c2nn(-c3ccccc3)cc2CNC(=O)c2cccc([N+](=O)[O-])c2)cc1	21*	-11	0	0	8	4	1
CCOC(=O)c1ccc(NC(=O)c2ccc(NS(C)(=O)=O)cc2)cc1	21*	-12	-21	0	3	0	0
Cc1nnsc1C(=O)N1CCCC(Nc2ccc(C(C)C)cc2)C1 (stereo not given)	-5	0	16	1	1	nt	nt
CCc1nc(NCc2ccc3c(c2)OCO3)c2oc3ccccc3c2n1	28*	-14	6	1	8	6	2
SMILES	ADAM10 inh	HGIII-sPLA2 inh	NRP1-CendR mod	proKLK7 act	ADAM17 inh	ADAM10 confirm	ADAM17 ctr
O=C(Nc1ccccc1)c1ccccc1Oc1ccc(C(F)(F)F)cc1[N+](=O)[O-]	21*	-17	2	1	-5	4	1
OC(c1ccc(F)cc1)c1nc(-c2ccc(F)c(Cl)c2)cs1 (stereo not given)	20*	-9	-3	-1	8	7	2
CCOc1ccc(-c2nnc(SCC(=O)NC(C)(C)C)nc2-c2ccc(OCC)c(OC)c2)cc1OC	23*	-2	-5	1	4	0	0
O=C(Nc1ccc(OCC(F)(F)C(F)F)c(C(F)(F)F)c1)c1ccc(Cl)cc1	25*	-9	-13	1	4	10	3
CC(C)C[C@H]1COc2cc(Br)ccc2S(=O)(=O)N1Cc1cn(Cc2ccc(Br)cc2)nn1	2	5	nt	1	-1	nt	nt
CN1CC=C(c2ccccc2)N(c2ccccc2)C1=O	0	4	nt	-1	1	nt	nt
Cc1[nH]c2ccc(-c3n[nH]c(=S)n3-c3ccccc3)cc2c1C	9	10	-5	-1	-1	nt	nt
COc1ccc(S[C@]2(C(=O)N3CCCC3)CC(=O)N(C(=O)CCc3ccccc3)[C@@H]2c2ccc(OC)cc2)cc1	6	-4	nt	0	2	nt	nt
COc1ccc(N(CC(O)Cn2cnc3ccccc32)S(=O)(=O)c2ccc(C)cc2)cc1 (stereo not given)	22*	-58	10	0	8	2	0
CN(c1ccccc1)S(=O)(=O)c1ccc(NC(=O)c2ccc(F)cc2)cc1	21*	-15	4	0	7	3	1
C#CCOCCOCCOCCNc1nc(N2CCN(C(=O)CCCCCCCCCCNC(=O)[C@@H](CCSC)n3cc(CCO)nn3)CC2)nc(N2CCN(C(=O)CCCCCCCCCCNC(=O)[C@H](CO)n3cc(CCCCCN)nn3)CC2)n1	nt	nt	3	nt	nt	nt	nt
